Among the data in PubChem BioAssay AID894 (National Center for Advancing Translational Sciences (NCATS), 2007) are activity change, negative = inhibition and Potency values, retold here.

Where “and” joins values, the source holds several entries; their conditions need not be identical. Identical values can stand only once. The campaign covered roughly 150,000 compounds. About 6,500 (4.3%) were called active. Inconclusive results (about 12%) are left out. The sample as a whole holds a higher share of actives than the screen did. Unmarked numbers belong to inactive results. The call rests on the fitted dose curve; in most records, active means well fitted inhibition curve with a large enough effect (not every such curve was filed as active); inconclusive means small, poorly fitted or top-dose-only effect, or another doubt; inactive means no such curve, though single readings can be large or run the other way.
On the % scale 0 is the no-effect control and ±100 the full control effect; potency means the concentration at half of the fitted maximal effect.

For this assay, the target named is 15-hydroxyprostaglandin dehydrogenase [NAD(+)] (Homo sapiens) (UniProt P15428). Put plainly: qHTS Assay for Inhibitors of HPGD (15-Hydroxyprostaglandin Dehydrogenase). As to conditions: purified HPGD, NADH fluorescence kinetic, PGE2 substrate; activity change, negative = inhibition: stronger effect = lower value. The procedure, abridged: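 NADH formation kinetics: reaction with 30 uM PGE2 and 1 mM NAD+ (final), 20 nM enzyme, Tris-HCl pH 8 with Tween 20, after 15 min compound preincubation at room temperature. Fluorescence change, last versus first of five reads.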
Sequence of 15-hydroxyprostaglandin dehydrogenase [NAD(+)] (Homo sapiens) (P15428 whole entry, looked up): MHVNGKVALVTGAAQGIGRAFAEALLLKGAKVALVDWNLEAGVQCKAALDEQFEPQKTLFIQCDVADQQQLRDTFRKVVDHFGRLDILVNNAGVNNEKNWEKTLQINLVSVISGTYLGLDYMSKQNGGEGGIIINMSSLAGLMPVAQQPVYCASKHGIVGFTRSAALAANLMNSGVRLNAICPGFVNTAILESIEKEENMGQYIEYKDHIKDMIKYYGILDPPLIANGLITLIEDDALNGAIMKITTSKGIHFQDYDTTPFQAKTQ
In general terms: qHTS replaces the single test concentration by a dilution series.
Turning to `N#Cc1c(NC(=O)c2ccc(N3CCOCC3)c([N+](=O)[O-])c2)sc2c1CCCC2`, the activity change, negative = inhibition is -10.9%.
With `CCN(C(=O)COc1cccnc1[N+](=O)[O-])C1CCS(=O)(=O)C1` (stereo not given), the activity change, negative = inhibition was -10.7%.
Still for that read-out and setting: under `COc1ccc(COC(=O)N/N=C(\C)CC(=O)Nc2ccc(Cl)cc2)cc1` stands -4.69%; under `Cc1nnc(OCC(=O)NCCC2=CCCCC2)c2ccccc12`, -17.6%; under `O=C(COC(=O)/C=C/c1cccc(Cl)c1)NCCc1ccccc1`, -5.17%.
Still for that read-out and setting: under `CN(c1ccc(C(=O)NCc2ccccn2)cc1)S(C)(=O)=O` stands -25.1%; under `COc1ccc(N2C(=O)CNC2=S)cc1`, -14.3%.
On to `CCCc1cc(-c2n[nH]c(=S)n2CC)c2ccccc2n1`, for which the activity change, negative = inhibition is -28.5%.
Still for that read-out and setting: under `O=C(CN(Cc1ccccc1)C(=O)c1ccc2c(c1)OCCO2)NCc1ccc2c(c1)OCO2` stands -6.78%; under `CC(C)=C1C2CCC1C1C(=O)N(NC(=O)c3ccco3)C(=O)C21` (stereo not given), -7.1%.
Consider `Cc1nc2ccc(C(=O)N3CCSCC3)cc2s1`, for which the Potency is 1.58 µM (active).
With `CCCCOc1ccc(C(=O)NCC(=O)OCC(=O)N2CCN(S(=O)(=O)c3ccc(C)cc3C)CC2)cc1`, the activity change, negative = inhibition is -0.54%.
Still for that read-out and setting: under `Cn1cccc1/C=C1\SC(=S)N(NC(=O)c2ccc(Cl)cc2)C1=O` stands -8.93%; under `O=C(CN1CCN(c2ccc(O)cc2)CC1)Nc1cc(S(=O)(=O)N2CCOCC2)ccc1Cl`, -5.21%; under `Cc1cccc(NC(=O)CN2C(=O)CNC2=O)c1`, -7.22%.
Same read-out and setting: then `Cc1ccc(SCC(=O)Nc2ncc(C)s2)cc1`, with -20.4%.
On to `COc1ccc(-c2oc3cc(OC)ccc3c2C(=O)c2ccc(C#N)cc2)cc1`, for which the activity change, negative = inhibition was -8.41%.
On to `Cc1c(C(=O)NCc2ccccc2)cnn1-c1ccccc1`, for which the Potency was 17.8 µM (active).
`O=C(CCN1C(=O)c2ccccc2C1=O)C1=NN[C@@H]2C(=O)N(c3ccc(F)cc3)C(=O)[C@H]12`: the activity change, negative = inhibition is -16.3%.
On the same count and under the same terms, then `C/C(=N\NC(=O)c1ccc(NS(=O)(=O)c2cccs2)cc1)c1ccc2ccccc2c1`, with -21.6%; and `COc1ccc2c(CC(=O)OCC(=O)Nc3ccccc3[N+](=O)[O-])coc2c1`, with -21.4%; and `O=C(O)Cc1ccc(-c2ccccc2)cc1`, with -9.59% and -19%.
In the case of `CCOC(=O)c1ccc2c(c1)nc(SCC(=O)NC(C)C)n2CC`, the Potency is 31.6 µM (active).
In the case of `Cc1c(Cl)cccc1NC(=O)CC1SC(=NCC2CCCO2)NC1=O` (stereo not given), the activity change, negative = inhibition is -12.3%.
On to `COc1cc2c(cc1OC)C(=O)NCC(C)(C)O2`, for which the activity change, negative = inhibition was -19.2%.
As to `N#Cc1ccccc1-n1c(N)c(C(=O)N2CCCC2)sc1=S`, the Potency was 25.1 µM (active).
Take `COc1ccc2nc(Nc3nc(-c4cc5ccccc5oc4=O)cs3)sc2c1`: the activity change, negative = inhibition was -10.8%.
In the case of `Cc1ccc(NC(=O)CSCC(=O)NC2CCCCC2)cc1`, the Potency is 15.8 µM (active).
For the compound `CCN1C(=O)/C(=C\N2CCN(c3ccccc3)CC2)SC1=S`, the activity change, negative = inhibition was -18.6%.
On the same count and under the same terms, under `COc1cc(C(=O)NNC(=O)c2ccc(S(=O)(=O)N3CCCCC3)cc2)cc(OC)c1OC` stands 5.41%.
Same read-out and setting: then `Cc1nn(Cc2ccc(F)cc2)c(C)c1NC(=O)c1cccnc1Cl`, with -10.3%; and `CCCN(CC1COc2ccccc2O1)C(=S)Nc1ccc(C)cc1` (stereo not given), with -7.28%.
On to `CC1CCc2sc(C(=O)N/N=C/C3CCCCC3)cc2C1` (stereo not given), for which the activity change, negative = inhibition was -7.97%.
As for `O=C(CSc1nc(-c2ccco2)cc(C(F)(F)F)n1)NCc1cccs1`, the activity change, negative = inhibition is -3.58%.
On the same count and under the same terms, under `Cc1cc(C)cc(OCC(=O)NNC(=O)CCN2C(=O)c3ccccc3C2=O)c1` stands -12.4%; under `NC(=O)Nc1ccccc1C(=O)NCCc1ccccc1`, -3.92%.
`O=C(COc1ccccc1F)NNC(=O)c1ccc(N2CCCCC2)c([N+](=O)[O-])c1`: the activity change, negative = inhibition is -21.3%.
Same read-out and setting: then `Cc1ccc(NC(=O)NC(=O)N(C2CCCCC2)S(=O)(=O)c2ccccc2)cc1`, with -16%; and `O=C1CCC[C@@H]2CC(N3CCCCC3)C[C@@H]3CCN1[C@H]23` (stereo not given in full), with -1.93%.
As to `Nc1nc(NC(=O)/C=C/c2ccccc2)nn1-c1ccccc1`, the activity change, negative = inhibition is -3.01%.
On the same count and under the same terms, then `CC(Sc1cccc[n+]1[O-])C(=O)Nc1cccc(S(=O)(=O)N2CCOCC2)c1` (stereo not given), with -20.6%; and `COc1cccc(CNCCc2c[nH]c3ccccc23)c1OCc1ccccc1F`, with -4.46%; and `CCCSc1nc2c(c(=O)n(C)c(=O)n2C)n1Cc1ccc(C)cc1`, with -7.96%.
Take `COc1cc(C(=S)N2CCOCC2)cc(OC)c1OC(=O)c1cc([N+](=O)[O-])cc([N+](=O)[O-])c1`: the activity change, negative = inhibition was -12%.
For `COc1cc(OC)cc(C(=O)NCCSCc2ccco2)c1`, the Potency was 20 µM (active).
Regarding `Cc1ccc(F)cc1NC(=O)c1ccc2c(c1)OCO2`, the Potency is 20 µM (active).
Take `CC/C=C\C/C=C\C/C=C\C/C=C\C/C=C\C/C=C\CCC(=O)NC(C)C(=O)O` (stereo not given): the activity change, negative = inhibition is -6.96%.
As to `O=C(Nc1nc(-c2ccc(-c3ccccc3)cc2)cs1)c1cnccn1`, the activity change, negative = inhibition is -5.23%.
For `CCC(CC)C(=O)Nc1cccc(C(=O)N2CCCC2)c1`, the activity change, negative = inhibition is -4.19%.
Same read-out and setting: then `CCOC(=O)C(C)Sc1nnc(CSc2nc3nc(C)cc(C)n3n2)o1` (stereo not given), with -7.77%.
For the compound `Cc1nnc(SCC(=O)NC2CCCC2)s1`, the Potency was 28.2 µM (active).
As to `COc1ccc(O)c(C(=O)c2cnc3onc(C(C)C)c3c2)c1`, the activity change, negative = inhibition is -14.6%.
The same measure, in the same setting: then `O=C(NC(=S)Nc1cc(C(F)(F)F)ccc1N1CCOCC1)c1ccc(-c2cccc(Cl)c2)o1`, with -5.6%.
With `CCOc1ccccc1/C=c1\sc2nc(-c3ccco3)nn2c1=O`, the Potency was 17.8 µM (active).
Consider `CCc1nnc(NC(=O)c2cccs2)s1`, for which the activity change, negative = inhibition was -9.46%.
For `CC(=O)NNC1=Nc2ccccc2N(C)C(C)C1` (stereo not given), the activity change, negative = inhibition was 0.367%.
On the same count and under the same terms, under `Cc1nn(-c2ccccc2)c2c1C(c1cccc([N+](=O)[O-])c1)N(c1ccccc1)C(=O)N2` (stereo not given) stands -6.84%.
Take `CCSC(C)CC1C/C(=N/O)c2c(C)noc2C1` (stereo not given): the Potency was 25.1 µM (active).
On to `S=c1[nH]nc(-c2ccco2)n1/N=C/c1ccc(Br)s1`, for which the Potency was 2.82 µM (active).
For the compound `COc1cc(CN2CC(C)CC(C)C2)cc([N+](=O)[O-])c1O` (stereo not given), the activity change, negative = inhibition was -17.1%.
As to `Cc1sc2nc(CC(N)=O)[nH]c(=O)c2c1-c1ccccc1`, the activity change, negative = inhibition was 1.92%.
The same measure, in the same setting: then `O=C(Nc1ccon1)c1cccc(Cl)c1`, with -28.3%.
Turning to `CCCc1cc(=O)n2[nH]c(SCc3ccccc3)nc2n1`, the activity change, negative = inhibition is -15.8%.
On to `CCC(C)(C)c1ccc(Oc2ccc(NC(=O)COC(=O)C3=COCCO3)cc2)cc1`, for which the Potency is 14.1 µM (active).
As for `COc1cccc([C@@H]2Oc3ccc(Br)cc3C(=O)[C@H]2OC(=O)NCc2ccc3c(c2)OCO3)c1`, the activity change, negative = inhibition was -12.1%.
On the same count and under the same terms, under `O=C(COC(=O)c1cc(-c2cccs2)nn1-c1ccccc1)Nc1cc([N+](=O)[O-])ccc1Cl` stands -0.873%; under `C[C@H]1Cc2c(-c3ccccc3)nc3c(c2CO1)CN(S(=O)(=O)c1ccc(Cl)c2nonc12)CC3`, -7.2%.
Take `CCC(C(=O)OCC(=O)Nc1ccc(C(=O)Nc2ccc(OC)cc2)cc1)c1ccccc1` (stereo not given): the activity change, negative = inhibition was -12.4%.
As for `CC1=C2[C@@H](O)[C@H]([C@@H](C)C(=O)NCCC(C)C)CC[C@@]2(C)C=CC1=O`, the activity change, negative = inhibition is -7.81%.
Same read-out and setting: then `CC(C)CC(=O)NC(=S)Nc1cc(C(=O)O)ccc1Cl`, with -13.5%; and `Cc1nc2ccccc2nc(C)c1=NOCc1ccc(Cl)cc1Cl`, with -8.26%.
The same measure, in the same setting: then `O=C(CSCc1ccc(Cl)cc1)N1CCN(Cc2ccc3c(c2)OCO3)CC1`, with -13.7%.
Take `O=C(Nc1ccon1)c1sc2ccccc2c1Cl`: the Potency is 15.8 µM (active).
Same read-out and setting: then `COC(=O)c1sc(=S)n(-c2ccccc2)c1N`, with 14.1 µM (active).
As for `COc1ccccc1-c1nnc(NC(=O)c2ccc3ncsc3c2)o1`, the activity change, negative = inhibition is -16.3%.
With `Cc1nn(-c2ccccc2)c(-n2cccc2)c1C(=O)O`, the activity change, negative = inhibition is -6.97%.
On the same count and under the same terms, under `COc1ccc2c(c1)CCc1c(C(=O)Nc3c(C)n(C)n(-c4ccccc4)c3=O)noc1-2` stands -26.2%; under `CC(=O)NC1=NN(C(C)=O)C(C)(CCS(=O)(=O)c2ccc(Cl)c(Cl)c2)S1` (stereo not given), -9.18%.
For the compound `CCCc1nnc(NC(=O)c2cccs2)s1`, the activity change, negative = inhibition is -3.96%.
With `Cn1c(SCC(=O)NC2CCCCC2)nnc1-c1cc2ccccc2o1`, the activity change, negative = inhibition is -3.43%.
Take `O=C(NCc1ccco1)c1cc2sccc2n1Cc1ccc(F)cc1`: the Potency is 17.8 µM (active).
With `Cc1cc(C)cc(NC(=S)NCc2ccc(F)cc2)c1`, the activity change, negative = inhibition was -19.9%.
For the compound `COc1ccc(CN(C(=O)CSc2nnc(-c3ccc(OC)c(OC)c3)o2)c2ccc(F)cc2)cc1`, the Potency was 14.1 µM (active).
With `Cn1c(=NC(=O)CSCC(=O)N2CCCCC2)sc2ccccc21`, the Potency was 22.4 µM (active).
In the case of `Cc1ccc(NC(=O)CCC(=O)N/N=C/c2ccco2)c(C)c1`, the activity change, negative = inhibition is -2.23%.
On the same count and under the same terms, under `COc1ccc(-c2csc(NC(=O)COC(=O)c3ccc(Br)o3)n2)cc1` stands -1.93%.
In the case of `CC(=O)c1c(C)[nH]c(C(=O)OCC(=O)Nc2cc(S(=O)(=O)N3CCCCC3)ccc2C)c1C`, the activity change, negative = inhibition is -12.5%.
In the case of `CCCc1nc(SCC(=O)Nc2ccc(S(=O)(=O)N(C)C)cc2)c2ccccc2n1`, the activity change, negative = inhibition was -22.1%.
Take `N#C/C(C(=O)N1CCOCC1)=C1/SC(Cc2ccc(F)cc2)C(=O)N1c1ccccc1` (stereo not given): the activity change, negative = inhibition is -13.3%.
With `C/C(=N/NC(=O)c1ccc(Br)o1)c1ccc(C)o1`, the activity change, negative = inhibition was -27.2%.
On to `COc1ccc(Nc2ncnc3ccc(OC)cc23)cc1`, for which the activity change, negative = inhibition was -4.83%.
`Cc1nnc(SCc2cc(=O)[nH]c(N3CCN(Cc4ccccc4)CC3)n2)s1`: the Potency was 10 µM (active).
Turning to `CCN(CC)c1ccc(C(=O)N/N=C(\C)c2cccc(OC)c2)cc1`, the activity change, negative = inhibition is -8.48%.
For the compound `O=C(COC(=O)c1c2c(nc3ccccc13)/C(=C\c1cccs1)CCC2)Nc1ccccc1Cl`, the activity change, negative = inhibition was -25.4%.
For `CC(=O)c1c(N2CCN(c3ccc(F)cc3)CC2)nc(=S)n(-c2ccccc2)c1C`, the activity change, negative = inhibition was -7.92%.
